The list is not random: actives were taken first. Their share in the collection is about 0.43%.
GAA spleen mod: qHTS Assay for Inhibitors and Activators of Human alpha-Glucosidase From Spleen Homogenate | Lysosomal alpha-glucosidase (Homo sapiens), P10253 | human spleen homogenate, 4-MU-alpha-glucoside fluorescence | Potency, µM (top dose mostly 79.9 µM), usual class: inhibitors | 0.006% of 240,000 active | AID 2112, 2009
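Compounds were titrated against alpha-glucosidase in spleen homogenate at pH 5.0, with 1 mM 4-methylumbelliferyl substrate for 40 min at 37 C. Reactions were quenched with pH 10 NaOH/glycine and fluorescence measured.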
GLA inh pH 4.5: qHTS Assay for Inhibitors of Human alpha-Galactosidase at pH 4.5; activity change, negative = inhibition, % at 105 µM; purified enzyme, 4-MU-alpha-Gal fluorescence, pH 4.5; AID 1467, 2008; 230,000 tested, under 10 active
Target sequence (P06280 whole entry, looked up): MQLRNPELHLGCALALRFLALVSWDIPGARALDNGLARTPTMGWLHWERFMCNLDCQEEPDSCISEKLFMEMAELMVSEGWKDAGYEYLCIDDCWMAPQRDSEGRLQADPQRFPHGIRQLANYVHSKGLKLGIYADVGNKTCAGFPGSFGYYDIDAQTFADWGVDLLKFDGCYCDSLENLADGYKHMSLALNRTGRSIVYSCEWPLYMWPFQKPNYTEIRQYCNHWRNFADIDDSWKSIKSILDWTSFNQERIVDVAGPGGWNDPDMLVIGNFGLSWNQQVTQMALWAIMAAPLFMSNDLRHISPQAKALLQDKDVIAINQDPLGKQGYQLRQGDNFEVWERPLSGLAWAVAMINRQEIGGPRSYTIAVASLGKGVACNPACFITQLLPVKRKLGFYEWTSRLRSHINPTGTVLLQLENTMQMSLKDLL
GLA spleen mod: qHTS Assay for Inhibitors and Activators of Human alpha-Galactosidase From Spleen Homogenate; human spleen homogenate, 4MU-alpha-Gal fluorescence, 40 min; Alpha-galactosidase A (Homo sapiens), P06280; Potency, µM (highest dose often 80 µM), usual class: inhibitors; 0.008% of 240,000 active
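Fluorogenic readout (Ex 365/Em 440 nm) of 4-methylumbelliferone released from 1 mM 4-MU-alpha-galactoside by spleen homogenate, 40 min at 37C, pH 5.0. Data normalized to no-enzyme and enzyme controls; Hill-equation AC50 from compound titrations.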
N370S GC mod: qHTS Assay for Inhibitors and Activators of N370S glucocerebrosidase as a Potential Chaperone Treatment of Gaucher Disease; Lysosomal acid glucosylceramidase (Homo sapiens), P04062; 0.092% of 330,000 active; Potency, µM (doses to about 59.4 µM), actives largely listed as inhibitors; AID 2101, 2009; N370S GC spleen homogenate, 4MU-glucoside fluorescence
GAA glycogen mod: qHTS Assay for Inhibitors and Activators of Human alpha-Glucosidase Cleavage of Glycogen. Lysosomal alpha-glucosidase (Homo sapiens), P10253. recombinant GAA, glycogen substrate, Amplex Red glucose oxidase fluorescence. Potency, µM (top dose mostly 76.4 µM), most hits filed as inhibitors. 0.38% of 300,000 active. AID 2100, 2009;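 further: the screen sought inhibitors and activators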
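Recombinant human alpha-glucosidase (4 nM final) hydrolysed bovine liver glycogen (30 ug) for 40 min at 37 C in pH 5.0 citrate/phosphate with 0.01% Tween-20. Released glucose detected by glucose oxidase/Amplex Red, Ex 573/Em 610 nm. Compounds up to 77 uM; AC50 from Hill fits.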
GAA inhib: qHTS Assay for Inhibitors of Human alpha-Glucosidase as a Potential Chaperone Treatment of Pompe Disease | purified human GAA, 4-MU-alpha-glucoside fluorescence | 0.005% of 200,000 active | Potency, µM (doses to about 76.9 µM), usual class: inhibitors | Lysosomal alpha-glucosidase (Homo sapiens), P10253
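Read-out is 4-methylumbelliferone fluorescence (Ex 365/Em 440 nm) after NaOH/glycine stop at pH 10. Enzyme 4 nM, substrate 400 uM, pH 5.0 citrate buffer, 20 min room temperature; AC50 from Hill-equation concentration-response.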
Numbers stand for hits; – = inactive; ? = inconclusive; · = not tested or not shown; [ ] = remark or other dose. The call rests on the fitted dose curve; in most records, active means well fitted curve in the direction sought with a large enough effect; inconclusive means small, poorly fitted or top-dose-only effect, or another doubt; inactive means no such curve, though single readings can be large; an effect the other way counts as inactive or inconclusive.

SMILES | GAA spleen mod | GLA inh pH 4.5 | GLA spleen mod | N370S GC mod | GAA glycogen mod | GAA inhib
Cc1cccc(N2CCN(C(=O)CN3C(=O)COc4ccc(S(=O)(=O)N5CCC(C)CC5)cc43)CC2C)c1 (centres undefined) | · | · | · | · | – | ·
O=C1NCCCC2c3c(cc(Br)c(O)c3Br)OC12N1CCOCC1 (centres undefined) | – | – | – | – | – | –
Cc1ccc(-n2nc(C)c3c2OC(N)=C(C#N)C3c2ccoc2)cc1 (centres undefined) | – | – | – | – | 22µM | –
O=C(NNC(=O)c1sccc1-n1cccc1)Nc1ccccc1 | – | – | – | – | 13µM | –
N#Cc1c(/N=C/c2cc3ccccc3s2)sc2c1CCC2 | – | – | – | – | – | –
CCCN(CCC)CCNC(=O)C1CCN(c2nc3ccc(CC)cc3s2)CC1 | · | · | · | · | – | ·
O=C1NC(=O)/C(=C/c2cccc3ccccc23)S1 | · | · | · | – | – | ·
COc1cccc(-n2sc3c(c2=S)-c2cc(OC)ccc2NC3(C)C)c1 | – | – | – | – | 40µM | –
Cc1cc(Br)cc2c(C(=O)OCC(=O)c3ccccc3)cc(-c3ccccc3)nc12 | · | · | · | · | – | ·
COc1cc(C2C(C#N)=C(C)NC3=C2C(=O)CC(C)(C)C3)cc(OC)c1O (centres undefined) | – | – | – | – | 12µM | –
Cc1cc(C)c2c(-n3cccc3)c(C(=O)NNS(=O)(=O)c3ccccc3)sc2n1 | – | – | – | – | ? | –
NNc1nc(-c2ccccc2)cc(-c2ccccc2O)n1 | – | – | – | – | 11µM | –
C#CCOCCOCCOCCNc1nc(N2CCN(C(=O)CCCCCCCCCCNC(=O)[C@H](CCCN=C(N)N)n3cc(C[C@@H](C)CC)nn3)CC2)nc(N2CCN(C(=O)CCCCCCCCCCNC(=O)[C@@H]([C@H](C)CC)n3cc(CCCCCN)nn3)CC2)n1 | · | · | · | 5.62µM | · | ·
c1ccc(Nc2nc(-c3ccccc3)nc3ccccc23)cc1 | · | · | · | ? | – | ·
N#Cc1ccc(-c2cccs2)nc1SCc1c(F)cccc1Cl | · | · | · | · | – | ·
c1ccc(SCCSc2ccccc2)cc1 | – | · | – | – | · | ·
Cc1ccc([N+](=O)[O-])cc1Nc1nc(N2CCCC2)nc(N2CCCC2)n1 | · | · | · | – | 32µM | ·
O=C(Nc1c(-c2ccccc2)nc2ccc(Cl)cn12)c1cccs1 | – | – | – | – | – | –
COc1ccc(-c2nc3ccc(C)cn3c2Nc2ccc3c(c2)OCO3)cc1 | · | · | · | · | 18µM | ·
CCOC(=O)Nc1sc(NS(=O)(=O)c2ccc(C)cc2)nc1C | – | – | – | · | 28.2µM | ?
CCCn1cnc2cc(NCc3cccc(OC)c3O)ccc21 | – | – | – | – | 18µM | –
C#CCOCCOCCOCCNc1nc(N2CCOCC2)nc(N2CCN(C(=O)[C@H]([C@@H](C)CC)n3cc(CCCN=C(N)N)nn3)CC2)n1 | – | – | – | – | – | –
O=C(NCc1cccs1)Nc1cccs1 | – | – | – | – | 3.95µM | –
COc1ccc2nc(C)cc(SCC(=O)N/N=C/c3ccc(O)c(O)c3)c2c1 | – | – | – | – | 7.03µM | –
Oc1cccc(Nc2nc(-c3ccccc3)nc3ccccc23)c1 | · | · | · | 2.82µM | – | ·
SMILES | GAA spleen mod | GLA inh pH 4.5 | GLA spleen mod | N370S GC mod | GAA glycogen mod | GAA inhib
Cc1ccc2[nH]c(=O)c(-c3nc4ccccn4c3NCc3ccco3)cc2c1 | – | – | – | – | 31.6µM | –
CC(C)Nc1nc(NC(C)C)nc(N(C)N)n1 | – | – | – | · | 28.2µM | –
CNC(=S)NNc1nc(N2CCOCC2)nc(N2CCOCC2)n1 | – | – | – | – | 7.88µM | –
Cc1ccc(-c2nc3cccc(C)n3c2Nc2ccc3c(c2)OCO3)o1 | · | · | · | · | 1.8µM | ·
N#Cc1c(/N=C/C=C/c2ccccc2)sc2c1CCCC2 | – | ? | – | – | 12µM | –
O=C(O)Cc1cccc(OCCCN(Cc2cccc(C(F)(F)F)c2Cl)CC(c2ccccc2)c2ccccc2)c1 | – | – | – | – | · | ·
Cc1ccc2[nH]c(C)c(/C=N/Nc3nc4ccccc4s3)c2c1 | – | – | – | –[12.8 µM] | 16µM | –
Nc1ccc(O)c2c(=O)cc(-c3ccccc3Cl)oc12 | – | – | – | – | 14µM | –[15.4 µM]
O=C1NCCCc2c1oc1ccc(O)cc21 | – | – | – | – | – | –
O=c1c(=Nc2ccccc2O)c(=O)c2ccccc12 | – | – | – | – | 8.9µM | –
N#Cc1c(Cl)cccc1N1CCC(C(N)=O)CC1 | – | – | – | – | 4.4µM | ·
CCOC(=O)c1cnc2ccc(Cl)cc2c1Nc1ccc(OCC)cc1 | · | · | · | · | – | ·
Oc1ccc(C2=Nn3c(nnc3-c3ccco3)SC2)cc1O | – | – | – | – | 16µM | –
CNC(=S)Nc1ccc(Br)cc1 | – | – | – | – | – | –
O=C(Nc1ccc(F)cc1)N1CCOCC1 | – | – | – | – | – | –
CCCc1cc2c(=O)c(-c3cscn3)c(C(=O)OCC)oc2cc1O | – | – | – | – | – | –
CC(Cc1ccc(O)c(O)c1)C(C)Cc1ccc(O)c(O)c1 (centres undefined) | – | – | – | – | · | ·
O=C(NNS(=O)(=O)c1ccccc1)c1cc2cc3ccccc3nc2s1 | – | – | – | – | 22.4µM | –
O=C(N/N=C/c1ccncc1)c1cccc(N/N=C/c2ccncc2)c1 | – | – | – | – | – | –
COc1cc(/C=N/Nc2nc3ccccc3[nH]2)ccc1O | – | – | – | – | 22µM | –
COc1cc(C2c3sc(=O)[nH]c3SC3C(=O)N(c4ccc(C)cc4)C(=O)C32)ccc1O (centres undefined) | – | – | – | – | 11µM | –
Cc1cccc(CN2C(=O)c3ccccc3Sc3ccc(C(=O)NCCN4CCOCC4)cc32)c1 | – | – | – | 14µM | – | –
O=C(O)C1CC=CC2CCN(C3CC3)C(=O)C21 (centres undefined) | – | · | – | – | · | ·
Cc1sc(NC(=O)c2ccccc2)c(C(c2ccccn2)N2CCN(CCO)CC2)c1C (centres undefined) | – | – | – | – | – | –
CC1(C)CC(=O)C2=C(C1)NC1=C(C(=O)c3ccccc31)C2c1cc([N+](=O)[O-])ccc1O (centres undefined) | – | – | – | 14µM | – | ·

Screens as filed in PubChem.
